Source: PubChem
The list is not random: actives were taken first. Their share in the collection is about 4.1%.
DAX1 inh-1 = DAX1 (NR0B1) inhibitors on StAR promoter, primary screen, cell-based, luminescence, SF-1 (NR5A1), full-length DAX-1 | HEK293T StAR-luciferase reporter, SF-1/DAX-1 repression relief | inhibition, % at 6.8 µM | 370,000 compounds, 1.1% hits;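 active = inhibition above the mean over all tested compounds plus 3 SD, cut at about 3.6% in these data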;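 also: 0% = DAX-1 cells with DMSO and 100% = cells lacking DAX-1 with DMSO; higher inhibition means more luminescence from relief of DAX-1 repression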
DAX1 inh-2 = DAX1 (NR0B1) inhibitors, primary screen, cell-based, HEK293, Gal4-DAX1, luciferase luminescence; HEK293 Gal4-DAX1 luciferase reporter; inhibition, % at 6.75 µM; 340,000 compounds, 0.99% hits;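 active = inhibition above the mean over all tested compounds plus 3 SD, cut at about 4.2% in these data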;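 also: 0% = DAX1-transfected cells with DMSO and 100% = empty-vector control cells with DMSO; inhibition shows as a rise in luminescence from relieved DAX1 repression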
Target sequence (P51843 207-470 limits assumed): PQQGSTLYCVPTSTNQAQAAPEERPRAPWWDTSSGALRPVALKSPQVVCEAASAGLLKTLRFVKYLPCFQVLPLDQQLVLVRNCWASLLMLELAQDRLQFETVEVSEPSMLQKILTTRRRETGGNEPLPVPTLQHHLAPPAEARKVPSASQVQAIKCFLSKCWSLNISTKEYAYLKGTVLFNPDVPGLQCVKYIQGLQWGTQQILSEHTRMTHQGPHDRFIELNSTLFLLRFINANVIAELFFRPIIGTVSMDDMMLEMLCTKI
hcDAF-12 act = H. contortus DAF-12 nuclear receptor activators, primary screen, cell-based, luminescence, HEK293, lit1-tk-luc reporter; 370,000 compounds, 1.4% hits; AID 652067, 2013; activation, % at 6.8 µM; HEK293 hcDAF-12 lit1-tk-luc reporter; 0% DMSO, 100% Δ7-dafachronic acid;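 active = activation above the mean of all tested compounds plus 3 SD, cut at about 5.5% in these data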;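 also: 100% = response to 3 µM Δ7-dafachronic acid high control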
hgDAF12 agonist = H. glycines DAF-12 receptor agonists, primary screen, cell-based, luminescence, HEK293, GAL4 fusion, UAS-luciferase; Nuclear hormone receptor DAF-12 (Heterodera glycines), GAL4 fusion; 370,000 compounds, 1.8% hits; activation, % at 6.8 µM; HEK293 GAL4-hgDAF12 UAS-luciferase reporter, agonist luminescence; normalized to butyrate control;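 active = activation above a cutoff set at the mean of all screened compounds plus 3 SD, cut at about 10% in these data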;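 also: 0% = DMSO wells and 100% = sodium butyrate wells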
ssDAF-12 act = S. stercoralis DAF-12 nuclear receptor activators, primary screen, cell-based, luminescence, HEK293, GRIP1 co-expression, lit1-tk-luc | Nuclear hormone receptor DAF-12 (Strongyloides stercoralis) | AID 652126, 2013 | 370,000 compounds, 1% hits | activation, % at 6.8 µM | HEK293 ssDAF-12/GRIP1 lit1-tk-luc reporter; % of 3 µM dafachronic acid response;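 active = activation above the mean over all tested compounds plus 3 SD, cut at about 0.9% in these data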;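 also: 0% = DMSO-only wells and 100% = 3 µM delta7-dafachronic acid wells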
hgDAF12 ag = H. glycines DAF-12 receptor agonists, confirmation, cell-based, luminescence, HEK293, GAL4-LBD fusion; shares compounds with hgDAF12 agonist; HEK293 GAL4-hgDAF12 luciferase reporter, agonist mode; percent of butyrate response; activation, % at 6.8 µM; 3,300 compounds, 80% hits; AID 743050, 2013;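 active = mean activation over triplicate wells above the hit cutoff derived from the earlier primary screen, cut at about 11% in these data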;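 also: 0% = DMSO low control and 100% = 2 mM sodium butyrate high control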
LXRb DAF12 ctr = LXR agonists, Gal4 luciferase reporter, confirmation, counter-screen for hgDAF-12 agonist project, cell-based, luminescence, HEK293, H. glycines campaign. shares compounds with hgDAF12 agonist. 24 h. activation, % at 6.8 µM. 3,300 tested, under 10 active;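 active = mean activation of the triplicate above a set limit carried over from the primary screen, none filed active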
Active calls of the source: *; . = not tested or not shown.

SMILES	DAX1 inh-1	DAX1 inh-2	hcDAF-12 act	hgDAF12 agonist	ssDAF-12 act	hgDAF12 ag	LXRb DAF12 ctr
CCOc1ccc(OCC(=O)Nc2ccc(OC)cc2[N+](=O)[O-])cc1	0	-1	0	1	-2	.	.
c1ccc(-c2csc(NC3CCCCC3)n2)cc1	3	1	4	20*	0	25*	1
Cc1cc(NCc2ccccn2)nc2ccccc12	0	0	2	5	-1	.	.
CCc1ccc(NC(=O)COc2coc(CN3CCN(c4ccccc4)CC3)cc2=O)cc1	1	0	1	0	-1	.	.
C=C(c1ccc(OC)cc1)c1ccc(OC)cc1	0	1	1	1	-1	.	.
Cc1ccc(C2=CCN(C)C(=O)N2c2ccc([N+](=O)[O-])cc2)cc1	0	.	0	4	-1	.	.
O=C(N/N=C\C=C\c1ccco1)c1cc(-c2ccc3ccccc3c2)n[nH]1	3	4	4	16*	1	7	0
COc1cc(C=O)ccc1OCc1cccc(Br)c1	0	1	0	14*	-1	10	0
Cc1nn(-c2ccccc2)c(N)c1N=Nc1ccc2ccccc2c1	3	2	3	23*	1	18*	1
Oc1[nH]c2ccccc2c1N=Nc1nncc2ccccc12	3	3	3	16*	0	12*	1
Nc1[nH]c(C(=O)c2ccccc2)c(-c2cccc3ccccc23)c1C(=O)c1c(-c2ccccc2)[nH]c2ccccc12	.	.	-3	-2	-2	.	.
O=C(CCCOc1ccc(Cl)cc1Cl)N1CCCc2ccccc21	0	-1	0	-2	-1	.	.
Cn1c(=O)c2[nH]c(NN=Cc3cccc(Br)c3)nc2n(C)c1=O	0	-1	0	-5	-1	.	.
O=C(CSc1nc2ccccc2s1)N1c2ccccc2Sc2ccc(Cl)cc21	0	0	-2	3	-2	.	.
COC(=O)c1ccc(COn2nnc3ccccc32)cc1	3	0	4	17*	0	14*	1
O=[N+]([O-])c1cccc(OC[C@@H](O)CN2CCC(C(O)(c3ccccc3)c3ccccc3)CC2)c1	0	.	-2	-2	-1	.	.
CCOC(=O)Cc1nc(N2CCN(Cc3cccc4c3OCO4)CC2)c2c(C)c(C(=O)OCC)sc2n1	-3	.	-2	3	-2	.	.
O=C(CSc1nnc(-c2cccnc2)n1-c1ccccc1)c1ccccc1Cl	0	.	-1	4	0	.	.
c1ccc(CSc2ccc(-c3cccs3)nn2)cc1	4.3*	1	3	14*	1	15*	1
CCC(c1nnnn1-c1ccc2c(c1)OCCO2)N1CCc2ccccc2C1 (stereo not drawn)	0	.	-3	6	-1	.	.
Cc1ncoc1C(=O)N1CCc2c([nH]c3ccccc23)C1c1ccccc1F (stereo not drawn)	1	-1	3	16*	0	3	0
O=c1[nH]c2ccccc2nc1-c1ccccc1	1	0	0	16*	0	7	0
Nc1nc(-c2ccccc2)c(N=Nc2cccc3ccccc23)s1	-1	0	3	0	0	.	.
O=C1NC(=O)C(=Cc2ccc(Cl)cc2Cl)S1	4.4*	3	3	18*	1	14*	1
COc1cccc(-c2cc3nc(-c4ccco4)cc(N4CCN(C(C)=O)CC4)n3n2)c1	.	.	-3	-2	-2	.	.
SMILES	DAX1 inh-1	DAX1 inh-2	hcDAF-12 act	hgDAF12 agonist	ssDAF-12 act	hgDAF12 ag	LXRb DAF12 ctr
COc1ccc(NC(=O)c2cc3ccccc3[nH]2)cc1	2	6.1*	2	17*	0	13*	1
CCOc1ccc(N=Cc2ccc3ccccc3c2)cc1	1	0	3	-2	-1	.	.
Cc1ccc(C2=NNC3(CCOC(C)(C)C3)S2)cc1 (stereo not drawn)	4.0*	2	11*	17*	1.0*	6	0
Cc1cc(C(=O)NC2CCCCC2)c(C)n1-c1ccc(F)cc1	3	0	5.8*	14*	-1	12*	1
COc1ccc(NC(=S)N/C(=N/CS(=O)(=O)c2ccccc2)c2ccccc2)cc1	2	3	2	14*	-1	7	0
COc1ccc(NC(=O)CSc2nc3ccsc3c(=O)n2CCC(=O)O)c(OC)c1	0	0	1	14*	-1	1	0
CCSCC(C)(C)n1[nH]c2ccccc2c1=O	0	0	0	14*	-1	-2	0
O=C(OCCCCSc1nnc(-c2cccc3ccccc23)o1)c1ccc(F)cc1	.	.	-1	0	-1	.	.
Oc1oc(-c2ccccc2)nc1/C=N/c1nccs1	0	2	0	7	0	.	.
NCCc1c(C(=O)O)[nH]c2ccc([N+](=O)[O-])cc12	0	1	0	-1	-2	.	.
Cc1ccc2cc(CCNC(=O)c3cccs3)c(=O)[nH]c2c1	2	2	1	10	-1	.	.
Cc1cc(C(=O)Nc2cccnc2)no1	.	1	.	.	.	.	.
Clc1ccc(-c2nc3ccccn3c2CN2CCCCC2)cc1	-2	-2	-5	-9	-3	.	.
Oc1ccc(-c2cn3ccccc3n2)cc1	2	2	4	13*	1	15*	1
Cc1ccc(NC(=O)c2ccc(CS(=O)(=O)Cc3ccccc3C)o2)c(C)c1	-1	.	-3	-6	-2	.	.
COc1cc(/C=C2\SC(=S)N(Nc3ccccc3)C2=O)ccc1O	2	1	5	14*	-1	15*	1
O=C(CC(Nc1ccc(Cl)cc1)C(=O)O)c1ccccc1 (stereo not drawn)	3	1	4	14*	1.2*	20*	1
